About 83,000 compounds went through this panel and 20% of them were active in at least one assay; those are over-represented in the sample as a whole.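 Percent growth is the endpoint: 0 to 100 indicates growth inhibition (40 means 60% inhibition), 0 means no net growth, and negative values indicate cell death.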 A number with no mark means an inactive call. Calls of active or inactive are those of the source. The calls were made as follows: active = growth percent below 10; inactive = the rest.

Assay in all cases: NCI-60 one-dose screen, 48 h (100 = growth as untreated, 0 = no growth, -100 = all killed)
For assay [1], the system named is NCI-H226 lung. Particulars: 10 µM.
Assay [2] relates to NCI-H322M lung. Particulars: 10 µM.
Assay [3] relates to HOP-62 NSCLC. Particulars: 10 µM.
Assay [4] concerns NCI-H460 lung. The note with it: 10 µM.
Assay [5] deals with HOP-92 NSCLC. The note with it: 10 µM.
Assay [6] relates to NCI-H522 lung. Particulars: 10 µM.
For assay [7], the system named is A549/ATCC NSCLC. The note with it: 10 µM.
In assay [8] the test system is COLO 205 colon. Particulars: 10 µM.
Assay [9] deals with SF-268 CNS. Particulars: 10 µM.
The subject of assay [10] is SF-295 CNS. Particulars: 10 µM.
Assay [11] deals with SF-539 CNS. Particulars: 10 µM.
For assay [12], the system named is M14 melanoma. Particulars: 10 µM.
Assay [13] has as its system HCT-15 colon. Particulars: 10 µM.
Assay [14] concerns SNB-75 CNS. The note with it: 10 µM.
Assay [15] deals with SNB-19 CNS. Particulars: 10 µM.
The subject of assay [16] is U251 CNS. Particulars: 10 µM.
Assay [17] concerns PC-3 prostate. Particulars: 10 µM.
For assay [18], the system named is SK-MEL-5 melanoma. The note with it: 10 µM.
In assay [19] the test system is UACC-62 melanoma. Particulars: 10 µM.
The test system of assay [20] is MDA-MB-468 breast. The note with it: 10 µM unless noted.

Take `COc1ccc2[nH]cc(-c3nc(N)nnc3-c3cn(C)c4ncc(Br)cc34)c2c1`: the growth was 8.48% (active) in [1]; 35% in [2]; 26.5% in [3]; 1.08% (active) in [4]; -2.43% (active) in assay [5]; -55.1% (active) in [6]. The growth in assay [7] is 17.7%; in assay [8], -73.9% (active); in assay [9], 12.9%; in assay [10], 17%; in [11], -3.25% (active); in assay [12], 6.91% (active). For the same molecule, the growth was 12.3% in assay [13]; 23.4% in assay [14]; 30% in [15]; 5.39% (active) in [16]; 10.5% in assay [17]; -50.1% (active) in assay [18]. Also, the results for the growth in assay [19] and in assay [20] were 14.2% and -8.06% (active), respectively.

On to `COc1ccc(Cn2cc(C#N)c(N)c2C(C)=O)c(OC)c1`, for which the growth in assay [1] was 102%; in [2], 103%; in assay [3], 105%; in [4] it was 108%; in assay [5], 85.7%; in assay [6], 104%. In addition, the growth was 103% in [7]; 125% in assay [8]; 103% in assay [9]; 109% in assay [10]; 96.2% in [11]; 99.8% in [12]. Besides, the growth in assay [13] was 102%; in assay [14], 111%; in [15], 105%; in [16] it was 105%; in [17], 97.6%; in [18] it was 99.1%. Besides, the figures for the growth in [19] and in assay [20] were 98.1% and 99.5%, respectively.

As for `COc1ccc(NCc2cn(-c3ccc(C(=O)O)cc3)nc2-c2ccc(F)cc2)cc1C(F)(F)F`, the growth is 66.3% in [1]; 62% in [2]; 66.3% in assay [3]; 37.2% in [4]; 68.3% in [5]; 40.2% in assay [6]. Moreover, the growth in assay [7] is 35.8%; in [8], 71.2%; in assay [9], 53.8%; in assay [10] it was 29.6%; in assay [11], 53.9%; in assay [12], 51.5%. Moreover, the growth in assay [13] is 43.7%; in assay [14], 79.1%; in [15], 39.3%; in assay [16], 29.5%; in assay [17], 36.3%; in assay [18], 26.7%. In addition, the growth was 13.4% in [19] and 65.1% in [20].

With `O=C(CN1CCN(c2ncnc3c2cnn3-c2ccccc2)CC1)Nc1ccc(Br)cc1`, the growth in assay [1] is 62.5%; in [2] it was 77.2%; in assay [3], 84.6%; in assay [4], 57.7%; in [5] it was 74.6%; in [6], -80.3% (active). Further, the growth in [7] was 75.2%; in assay [8], 70.6%; in assay [9], 58.8%; in assay [10], 83%; in assay [11], 82.3%; in [12], 59.3%. For the same molecule, the growth in assay [13] was 45.2%; in assay [14], 80.9%; in [15] it was 69.3%; in assay [16], 76.2%; in assay [17], 49.1%; in assay [18], 9.44% (active). For the same molecule, the growth in assay [19] was 45.1%; in assay [20], 49.2%.

For `COc1ccc(Cc2nn(CC(=O)N/N=C/c3ccc(Br)cc3)c(=O)c3c(C)noc23)cc1`, the growth in [1] is 55.3%; in assay [2] it was 62.6%; in assay [3] it was 2.75% (active); in [4], 9.38% (active); in assay [5], -15% (active); in assay [6], 29.2%. For the same molecule, the growth is 6.92% (active) in assay [7]; 52.2% in [8]; 37.3% in [9]; -4.74% (active) in assay [10]; 13% in [11]; 57.6% in [12]. The growth in assay [13] is 63.8%; in assay [14], -30.1% (active); in [15] it was 21.6%; in assay [16], -27.7% (active); in [17], 43.9%; in assay [18], 85.7%. In addition, the growth is 54.3% in assay [19] and 26.4% in [20].

With `Fc1ccc(-c2csc(Nc3cccc(Nc4nc(-c5ccc(F)cc5)cs4)c3)n2)cc1`, the growth in assay [1] was 51.5%; in assay [2], 60.1%; in assay [3] it was 72.7%; in [4], 40.4%; in assay [5] it was 39.2%; in assay [6] it was 6.23% (active). Further, the growth in [7] was 62.8%; in assay [8], 75.7%; in assay [9], 57.9%; in assay [10], 90.4%; in assay [11] it was 70.9%; in [12], 66.8%. Moreover, the growth was 52.5% in assay [13]; 95.2% in assay [14]; 70.2% in [15]; 62.7% in assay [16]; 35.2% in [17]; 61.2% in assay [18]. Also, the growth in assay [19] is 57.1%; in assay [20], 38.6%.

As to `C#C[C@]1(O)CC[C@H]2[C@@H]3CC=C4c5sc(Nc6ccc(N(C)C)cc6)nc5CC[C@]4(C)[C@H]3CC[C@@]21C`, the growth is -43.2% (active) in assay [1]; 42.5% in [2]; 10.7% in assay [3]; 7.37% (active) in assay [4]; 9.62% (active) in assay [5]; -57.1% (active) in assay [6]. The growth in [7] was 20.5%; in assay [8] it was -28.6% (active); in [9], 11.7%; in assay [10] it was -58.7% (active); in [11] it was -75.7% (active); in assay [12], -12.3% (active). The growth in assay [13] was -37.5% (active); in assay [14], 33.8%; in [15], 18.1%; in assay [16], -75% (active); in assay [17] it was 5.44% (active); in assay [18] it was 0.6% (active). Also, the growth was -2.23% (active) in [19] and -56.3% (active) in [20].

The values are drawn from PubChem BioAssay (NCI).
